Activation data for 119 molecules are collected here from PubChem BioAssay AID1276 (Columbia University Molecular Screening Center, 2008).

Screen size: about 190,000 compounds; about 2,000 (1.1%) were called active. The sample as a whole holds a higher share of actives than the screen did. Unmarked numbers belong to inactive results.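 The calls were made as follows: active = activation above a set limit, based on mean plus 3 SD of controls (cut at about 140% in these data); inconclusive = one replicate above the limit, the other below; inactive = the rest.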

The assay is described as follows: activators of APP 5'UTR luciferase reporter, primary screen, SH-SY5Y cells (AID 1276). Particulars: SH-SY5Y APP 5'UTR luciferase reporter, luminescence; at 2 µM; stronger effect = higher value; zero percent = DMSO vehicle wells.
For `CCCC(=O)Nc1cccc(-c2cn3ccsc3n2)c1`, the activation was 20.7%.

`O=C(NNC(=O)c1ccc(Cl)cc1Cl)c1cccs1`: the activation is 59.2%.

Take `O=C(c1cnn(-c2ccc(Cl)cc2)c1)c1ccccc1O`: the activation was 177% (active).

On to `CCOc1ccc(Nc2nc(Cl)nc(N3CCN(c4ccc(OC)cc4)CC3)n2)cc1`, for which the activation is -9.55%.

Take `O=C(O)CCS(=O)(=O)c1ccc(-c2ccccc2)cc1`: the activation is -3.35%.

As to `COc1ccc(C2=Nc3cc(C)ccc3OC2)cc1`, the activation is 151% (active).

Take `c1ccc(-n2ncc3c(N4CCCC4)ncnc32)cc1`: the activation is 160% (active).

For `Cc1ccc(C(=O)NNC(=O)c2cccs2)cc1`, the activation is 38.8%.

As to `CCN(CC)C(=O)CSc1ncnc2c1cnn2-c1ccccc1`, the activation is 15.2%.

For the molecule `O=C(Nc1cccc(Cl)c1N1CCOCC1)c1ccc2c(c1)OCCO2`, the activation was 12.9%.

`COc1ccc(C2CC(c3cccs3)=Nc3ccccc3S2)cc1OC` (centres undefined): the activation was 2.96%.

With `N/C(=N\OC(=O)c1ccc([N+](=O)[O-])cc1)c1ccccn1`, the activation is 149% (active).

For `Brc1ccc(C2CC(c3ccccc3)=Nc3ccccc3N2)cc1` (centres undefined), the activation is 176% (active).

On to `O=C(Nc1ccc2nccnc2c1)c1ccco1`, for which the activation was 39.6%.

In the case of `CC(O)C(NS(=O)(=O)c1ccc(Cl)cc1)C(=O)OCc1cc([N+](=O)[O-])cc2c1OCOC2` (centres undefined), the activation is 22.7%.

On to `Cc1ccc(-c2nc3ccccc3[nH]2)cc1N`, for which the activation was 201% (active).

As for `CC(C)c1nc(-c2ccccn2)no1`, the activation is 7.91%.

For `Cc1[nH]c2c(C(=O)N3CCCC(CCC(=O)NCc4ccccc4F)C3)cccc2c1C` (centres undefined), the activation is 17.2%.

`c1ccc(Nc2nc(N3CCOCC3)c3ccccc3n2)cc1`: the activation was 7.27%.

As for `CCc1ccc(NC2Nc3cc(C)nn3S2)cc1` (centres undefined), the activation is 166% (active).

Consider `CC(C)(C)CN1CCNC(=O)C1CC(=O)NC1Cc2ccccc2C1` (centres undefined), for which the activation is -10.9%.

For the molecule `O=C(Nc1nc2ccc(S(=O)(=O)N3CCCC3)cc2s1)C1CCCO1` (centres undefined), the activation is 2.99%.

In the case of `COc1cccc(CN(C)CC(=O)NCc2ccccc2Cl)c1OC`, the activation is 7.69%.

Consider `CCOc1ccc2nc(NCCNS(=O)(=O)c3ccccc3)c(C#N)cc2c1`, for which the activation is 6.65%.

Consider `O=C(Nc1nc(-c2ccc(-c3ccccc3)cc2)cs1)c1cnccn1`, for which the activation was 11%.

Turning to `CCOc1ccc(C(=O)NC(=S)Nc2ccc(N3CCOCC3)c(Cl)c2)cc1[N+](=O)[O-]`, the activation was -10.7%.

Regarding `COc1cc(SC)ccc1C(=O)Nc1cc(C)ccn1`, the activation is 220% (active).

For `C/C(=C\C(=O)c1ccc(Br)cc1)N1CCCCC1`, the activation is -20.4%.

`Clc1ncn(CCOc2ccccc2)c1Cl`: the activation is -15.2%.

For `Clc1ccc2nc(CSc3ccccc3)cn2c1`, the activation was 216% (active).

`NC(=O)COC(=O)/C=C/c1ccc2ccccc2n1`: the activation was 2.32%.

Regarding `O=C(Nc1ccc(N2CCN(C(=O)C3CC3)CC2)cc1)c1cccs1`, the activation was -0.31%.

On to `CC1CN/C(=C\C(=O)c2ccc(Br)cc2)C(=O)N1` (centres undefined), for which the activation is 138% (active).

With `CC1COc2ccccc2N1S(=O)(=O)c1ccccc1` (centres undefined), the activation was -2.45%.

Consider `Cc1nc2cc(NC(=O)NCc3ccccc3)ccc2o1`, for which the activation was 23.1%.

Regarding `Cc1cc(C)n(-c2ccc(C(=O)O)cc2[N+](=O)[O-])n1`, the activation was -4.56%.

Consider `N/C(=N\OC(=O)c1cc(-c2ccccc2)nc2ccccc12)c1ccncc1`, for which the activation was 7.36%.

As for `COCCNC(=S)Nc1cc(S(=O)(=O)N2CCOCC2)ccc1N1CCCCC1`, the activation is 21.7%.

For the molecule `CCOC(=O)c1sc(NC(=O)c2ccncc2)nc1C`, the activation was 7.58%.

With `CCOC(=O)c1ccccc1NC(=O)CSc1nc2ccccc2c(=O)[nH]1`, the activation is -2.72%.

On to `C/C(=N\Nc1ncc(Cl)cc1Cl)c1ccc(S(=O)(=O)NCc2ccco2)cc1`, for which the activation was 100%.

For `COc1ccc(-n2nnnc2SCC(=O)Nc2ccccc2)cc1`, the activation was 6.08%.

In the case of `O=c1cc(N2CCCCC2)c(-c2ccccc2)nn1Cc1cccc(F)c1`, the activation is -6.8%.

On to `O=C(/C=C/c1ccc(OCc2c(F)cccc2Cl)cc1)N1CCOCC1`, for which the activation is 12.2%.

`NC1=NC(=O)C(Cc2cccc(Cl)c2)S1` (centres undefined): the activation is 11.8%.

For the molecule `COc1ccccc1N1CCN(c2ccc([N+](=O)[O-])nc2)CC1`, the activation is 0.38%.

For `COc1cc([N+](=O)[O-])ccc1NC(=O)CN1CCCC1`, the activation is -0.5%.

Turning to `Cc1ncc(CC(=O)n2cc(C(=O)c3cc(Cl)ccc3O)cn2)s1`, the activation was 6.84%.

Regarding `CCCCCC(=O)Nc1ccc2oc(-c3ccncc3)nc2c1`, the activation was 7.49%.

On to `C/C(CC(=O)Nc1ccc(Cl)cc1)=N\NC(=O)C(=O)NCCO`, for which the activation is 6.46%.

Turning to `O=C(CN1CCN(c2ccccn2)CC1)N1CCc2ccccc21`, the activation was 30.9%.

In the case of `CN(c1ccc(C(=O)NCCC2=CCCCC2)cc1)S(C)(=O)=O`, the activation was 76%.

For `Cc1ccc(N=Cc2c(O)n(-c3nccs3)c(=O)c3ccccc23)c(C)c1`, the activation is 11.8%.

`Cc1cccc(OC(=O)c2sc3ncn(C)c(=O)c3c2C)c1`: the activation is 62.6%.

On to `NC1=NN(c2cccc(C(=O)O)c2)C(=O)C1`, for which the activation was 135% (active).

As for `COCCSc1nnc(NC(=O)c2cc(OC)c(OC)cc2[N+](=O)[O-])s1`, the activation is 5.07%.

Regarding `CCOc1ccc(-c2nnc(-c3ccco3)o2)cc1`, the activation is 147% (active).

With `COCCNc1nc(N)c([N+](=O)[O-])c(NCCO)n1`, the activation is -12.7%.

Take `O=C(Nc1ccc2c(c1)OCCO2)C1CCCN(c2ncccn2)C1` (centres undefined): the activation was 159% (active).

In the case of `CCCCCN(C(=O)NC(=O)Nc1cccc(C)c1C)S(C)(=O)=O`, the activation was 12.9%.

On to `CCn1c(SCC(=O)Nc2ccc(C)cc2)nc2nc3c(cc2c1=O)CCCC3`, for which the activation is 17.6%.

In the case of `Cc1cccc(NC(=O)Nc2ccc3c(c2)OCO3)n1`, the activation was 137% (active).

`Cc1cc(C)nc(N/N=C/c2c(C)oc3ccccc23)n1`: the activation was 22.1%.

On to `Cc1ccc(-c2cc(N)on2)cc1`, for which the activation was -4.88%.

Turning to `COc1ccc(N2C(=O)CC(Sc3n[nH]c(-c4ccc(C)cc4)n3)C2=O)cc1` (centres undefined), the activation is 14.7%.

On to `CC(C)CNC(=S)NC(=O)c1ccc(Cl)cc1`, for which the activation was 37.3%.

Regarding `Cc1cc(C)c2nc(NC(=O)c3ccc4c(c3)OCO4)sc2c1`, the activation was -8.57%.

For the molecule `COC(=O)c1sc(NC(=O)c2ccc(OC)cc2OC)nc1C`, the activation was 137% (active).

For `COc1ccc(C(=O)CSc2nnc(-c3ccco3)o2)cc1`, the activation is 22.7%.

On to `CN(C)CCn1c(=S)[nH]c2ccc(Cl)cc2c1=O`, for which the activation is -6.45%.

Turning to `COc1ccc2nc(Nc3nc4ccc(NC(C)=O)cc4s3)sc2c1`, the activation is 20.2%.

Consider `NS(=O)(=O)c1ccc(NC(=O)COC(=O)C2(c3ccc(F)cc3)CCCC2)cc1`, for which the activation is 5.99%.

For the molecule `O=C(O)c1ccc(N/N=C/c2cn(-c3ccccc3)nc2-c2cccs2)cc1`, the activation was 140% (active).

As to `O=C(/C=C\c1cn(-c2ccccc2)nc1-c1cccs1)N1CCOCC1`, the activation was -5.12%.

With `Cc1ccccc1Nc1nc(N)nc(CSc2ccccc2)n1`, the activation is 159% (active).

For `Cc1cccc(NC(=O)c2nnn(-c3cccc(C(F)(F)F)c3)c2N)c1`, the activation was 27.1%.

Turning to `O=C1C2C3C=CC(C3)C2C(=O)N1c1ccc(-c2nc3ccccc3c(=O)o2)cc1` (centres undefined), the activation was 3.88%.

Turning to `COc1cccc(/C(C)=N/Nc2ncc(Cl)cc2Cl)c1`, the activation was 24.9%.

On to `Cc1cc(C)n(CCNCc2c(C(=O)N3C[C@@H](C)O[C@@H](C)C3)nc3ccc(Cl)cn23)n1`, for which the activation was 13.1%.

Regarding `CSCCC(Nc1nc2ccccc2s1)C(=O)O` (centres undefined), the activation is -7.07%.

As to `O=C(Nc1cccc(-c2nc3ncccc3o2)c1)c1ccco1`, the activation is -10.6%.

Turning to `O=C(O)Cc1sc(-c2ccccc2)nc1-c1cccs1`, the activation was 2.54%.

For `Cc1ccnc(NC(=O)c2ccc(NC(=O)c3ccco3)cc2)c1`, the activation is 79.3%.

On to `Cc1cc(NC(=O)CSc2nc3c(cc2C#N)CCCCC3)no1`, for which the activation was 191% (active).

On to `O=C(/C=C/c1ccc(N2CCOCC2)cc1)c1ccccc1`, for which the activation was 140% (active).

For `CCN(CC)CCOC(=O)c1ccc(NC(=O)CNC(=O)c2ccccc2)cc1`, the activation was 18.8%.

Turning to `CCC(=O)Oc1cccc(C(=O)Nc2ccc(-c3nnc(-c4ccco4)o3)cc2)c1`, the activation was 92.5%.

With `O=C(NNC(=O)c1cc2c(s1)CCCC2)c1ccccc1`, the activation was 43.3%.

Regarding `Brc1ccc(-c2csc(N/N=C/c3ccc4c(c3)OCO4)n2)cc1`, the activation was -0.09%.

Regarding `c1ccc(C2=Nc3cccc4cccc(c34)N2)cc1`, the activation is -8.18%.

Regarding `COc1ccc(-c2nnc3ccc(SCc4ccccc4)nn23)cc1`, the activation is -7.22%.

For `CCOCCCN(C(=O)Cn1nnc(-c2ccc(OC)c(OC)c2)n1)C(CC)C(=O)NC1CCCC1` (centres undefined), the activation is 7.01%.

For the molecule `Cc1cc(Oc2ccc(Cl)cc2)nc(SCC(=O)c2ccccc2)n1`, the activation was 11.5%.

Turning to `NC(=O)N1CCc2ccccc21`, the activation was -5.27%.

As to `COc1ccc2nc(Nc3nc(-c4ccncc4)cs3)sc2c1`, the activation is 65.1%.

Consider `COc1ccc(NC(=S)N2N=CCC2c2ccccc2)cc1` (centres undefined), for which the activation is 180% (active).

Take `Cc1nc2ccccc2cc1C(=O)N/N=C/c1ccc([N+](=O)[O-])cc1`: the activation is -13.5%.

As for `O=C(c1cccc(S(=O)(=O)N2CCCC2)c1)N(Cc1ccco1)C1CCS(=O)(=O)C1` (centres undefined), the activation was 11.1%.

For `CCOc1cccc(-n2nnnc2-c2ccc(OC)cc2)c1`, the activation was -65.8%.

For `COc1ccccc1NC(=O)C1=C(C)NC(=O)NC1c1ccc(C)s1` (centres undefined), the activation was 12.8%.

For the molecule `CC(=O)Nc1ccc(S(=O)(=O)N2CCN(c3ccc([N+](=O)[O-])c(NCCN4CCOCC4)c3)CC2)cc1`, the activation was -6.4%.

As to `COc1ccc(-c2cn3ccsc3n2)cc1`, the activation was 135% (active).

In the case of `c1csc(-c2nc(-c3ccncc3)no2)c1`, the activation is 55.4%.

Regarding `CC1(C)CC(=O)C=C(N2CCOCC2)C1`, the activation was 6.79%.

As to `Cc1ccc(CN(Cc2cccnc2)C(=S)Nc2cc(Cl)ccc2C)cc1`, the activation is 2.52%.

On to `COc1c(Cl)cc(C(=O)Nc2ccc(Cl)cn2)cc1Cl`, for which the activation is 34.7%.

Take `COc1cccc2sc(NNC(=O)c3nc4ccccc4s3)nc12`: the activation was 7.9%.

In the case of `O=c1c2c(nc3cc(-c4cccc(Cl)c4)[nH]n13)CCCC2`, the activation was 158% (active).

For the molecule `CC1CN(C(=S)SCC(=O)c2ccccc2)CC(C)O1` (centres undefined), the activation is -2.53%.

Consider `CCOC(=O)CCCN1CC(O)=C(c2nc3ccccc3s2)C1=N`, for which the activation is -7.28%.

As to `CC(NC(=O)COC(=O)c1cc(=O)[nH]c2ccccc12)c1ccccc1` (centres undefined), the activation is -4.94%.

Consider `CCc1ccc(-c2nnn(Cc3nc4ccccc4s3)n2)cc1`, for which the activation is 0.38%.

`C=CCO/N=C/C1=C(O)C(C(=O)OC)C(C)(C)CC1=O` (centres undefined): the activation is 7.9%.

Take `Cc1ccc2nsnc2c1S(=O)(=O)N1CCCC1C(=O)O` (centres undefined): the activation was -2.44%.

As for `c1cnc(Nc2nc(-c3ccc4ccccc4c3)cs2)nc1`, the activation was 29.6%.

In the case of `O=C(Nc1ccccc1)c1ccc2c(c1)OCO2`, the activation was -58.8%.

Regarding `COc1ccc(OC)c(Nc2nc(-c3ccc(O)c(O)c3)cs2)c1`, the activation was -40.2%.

With `Cc1cccc(-n2c(O)c(C=Nc3ccccc3N)c(=O)[nH]c2=O)c1`, the activation was 148% (active).

As to `COC(=O)c1sc(NC(=O)c2csc3c2CCCC3)nc1C`, the activation was 95.3%.
